HIF act – HIF pathway transcriptional activation. 300,000 tested, 0.32% active. activation, % at 7.5 µM (by protocol). U2OS HRE-luciferase reporter, luminescence; normalized: DMSO 0%, desferrioxamine 100%;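 active means mean activation of at least 10% of the iron chelator positive control signal, with at least half of replicates also reaching 10%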
HSF-1 act – increases HSF-1 driven luciferase reporter signal; NIH3T3-HGL HSF-1 luciferase reporter, MG132, 8 h; 100% = twice DMSO control signal; activation, % at 9 µM; 300,000 tested, 1.7% active; AID 504408;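 active means mean replicate activation of at least 50% with a set share of replicates each reaching 50%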;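 further: 0% = median of the neutral control wells and 100% = twice that signal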
HSF1 inh – HSF1 inhibition; activity change, negative = inhibition, % at 7.5 µM (by protocol); 300,000 tested, 0.77% active; NIH3T3-HGL HSE-luciferase, MG132-induced, luminescence 8 h; hits give low values;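 active means more than half of replicate wells show activity change below -50%, luminescence cut by over half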;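 further: luciferase reports HSF-1 transcriptional activity via heat shock element; 0% = median of DMSO wells and -100% = zero luminescence signal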
ARNT TACC3 PPI – disruptors of human ARNT/TACC3 interaction; Q9Y6A5; AlphaScreen His-ARNT PAS-B/GST-TACC3 binding, luminescence; TACC3 fragment carries E629A point mutation; inhibition, % at 9.99 µM; 390,000 tested, 0.66% active; AID 623870;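 active means mean inhibition of replicates at least 50% and at least half of replicates each reaching 50%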;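 further: 0% = complete ARNT plus TACC3 wells and 100% = ARNT alone without TACC3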
HSP90 refold inh – HSP90 refolding inhibition in rabbit reticulocyte lysate. luciferase refolding luminescence, 3 h. inhibition, % at 5.6 µM. 290,000 tested, 0.91% active;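 active means inhibition above the screen-wide mean plus 3 SD, computed separately per campaign, cut at about 16% in these data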;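 further: 0% = DMSO wells and 100% = 60 µM geldanamycin wells; inhibitors lower the luminescence because luciferase stays unfolded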
The depositor's hits bear a star; ? = inconclusive; . = no result given. Most compounds without a hit are left out; they make up all but 3.1% or so of the library.

SMILES	HIF act	HSF-1 act	HSF1 inh	ARNT TACC3 PPI	HSP90 refold inh
CC(C)(C)c1ccc(-n2nc(C#N)c(Cl)cc2=O)cc1	-3	153*	152	.	0
O=C(NCCCn1ccnc1)/C(=C\c1ccco1)NC(=O)c1ccco1	0	12	-8	57*	1
O=C(c1ccc2c(c1)N(Cc1ccc(F)cc1)CCS2)N1CCOCC1	0	25	-2	8.5*	3
Cc1ccccc1-n1c(=O)cc(N2CCc3ccccc32)[nH]c1=O	0	-84	-79*	-3	-1
CC1=C(Sc2nc3ccccc3[nH]2)C(=O)NC(C)(C)C1	0	60*	14	-4	3
CCCN(C)C[C@H]1OCCCC[C@H](C)Oc2ccc(NS(=O)(=O)c3ccc(F)cc3)cc2C(=O)N([C@@H](C)CO)C[C@@H]1C	.	.	.	15	.
COc1ccc(COC[C@@]23Oc4ccccc4[C@@H](NC(=O)N2C)[C@H]3CO)cc1	.	.	.	-2	.
CCC(=O)N[C@H]1C=C[C@H](CC(=O)NCc2ccc(OC)cc2)O[C@H]1CO	.	.	.	-18	.
CCCOc1ccc(/C=N/Nc2ccccc2[N+](=O)[O-])c(O)c1	-1	-75	-69*	-1	3
Nn1c(SCc2ccc([N+](=O)[O-])cc2)nc2ccccc2c1=O	-21	55*	20	-3	2
C[C@@H]1CN([C@@H](C)CO)C(=O)c2cc(NC(=O)CCCN(C)C)ccc2O[C@@H](C)CCCCO[C@H]1CN(C)S(=O)(=O)c1cccs1	.	.	.	-3	.
Cc1[nH]n(-c2ccccc2)c(=S)c1C=Nc1cccc([N+](=O)[O-])c1	2	-67	-60*	0	1
Nc1nnc(CC(=O)N/N=C\c2cc([N+](=O)[O-])ccc2O)s1	0	0	-3	65*	-1
Cc1ccc(OCC(=O)Nc2ccccc2[N+](=O)[O-])c(Br)c1	2	55*	38	-7	-7
CC=Cc1ccc2n(c1=O)C[C@@H]1[C@@H](CO)[C@H](C(=O)OC)N(C(C)=O)[C@H]21 (mixture of isomers)	.	.	.	4	.
CCCNC(=O)C[C@@H]1C[C@H]2c3cc(NC(=O)C4CCOCC4)ccc3O[C@H]2[C@H](CO)O1	.	.	.	-10	.
CCN(CC(=O)Nc1c(F)cccc1F)C(=O)Cc1n[nH]c(=O)c2ccccc12	0	-78	-72*	-9	.
COc1ccc2nc(SCc3cccnc3)c(C#N)cc2c1	0	24	26	-3	-7
CCCNC(=O)N1C[C@H](O)COC[C@H]2O[C@@H](CC(=O)N3CCN(C)CC3)CC[C@@H]21	.	.	.	-4	.
NNC(=O)c1cc2c(s1)CCCCCC2	1	7	-4	-3	-2
O=C(c1ccccc1F)N1CC[C@@H]2[C@@H](CO)Nc3ccc(C#Cc4ccccc4)cc3[C@@H]21	.	.	.	-8	.
O=S(=O)(Nc1nc2ccccc2nc1Nc1cccc(S(=O)(=O)N2CCCCC2)c1)c1ccccc1	-2	101*	70	.	-2
COc1ccc(S(=O)(=O)Nc2ccc3c(c2)C(=O)N([C@@H](C)CO)C[C@@H](C)[C@@H](CN(C)C(=O)C2CCCCC2)OCCCC[C@H](C)O3)cc1	.	.	.	2	.
CO[C@@H]1CN(C)C(=O)c2cc(NC(=O)C3CCOCC3)ccc2OC[C@@H](C)N(Cc2cccnc2)C[C@H]1C	.	.	.	1	.
C/C(=N/NC(=O)c1cccs1)c1ccco1	2	56*	14	-1	6
SMILES	HIF act	HSF-1 act	HSF1 inh	ARNT TACC3 PPI	HSP90 refold inh
O=C(Nc1ccc(C(=O)N2CCOCC2)cc1)c1cnn2c(C(F)F)cc(-c3ccccc3)nc12	0	54*	13	-4	2
O=C(Nc1ccc(Br)cn1)c1ccc(Cl)s1	4	?	35	-10	2
C[C@@H]1CN([C@H](C)CO)C(=O)Cc2cc(NC(=O)CCN3CCOCC3)ccc2O[C@H]1CN(C)C(=O)Nc1ccc(F)cc1	.	.	.	4	.
COc1cccc(-c2nnc(SCc3nc4ccccc4[nH]3)n2N)c1	1	71*	60	-33	-2
COC(=O)c1cccc(/C=N/NC(N)=S)c1O	0	-6	2	67*	3
O=C(c1ccco1)N1N=C(c2cccs2)CC1c1ccco1 (configuration not stated)	0	64*	29	0	4
COc1ccc(NC(=O)N(C)C[C@H]2Oc3c(NC(=O)C4CCOCC4)cccc3C(=O)N([C@@H](C)CO)C[C@@H]2C)cc1	.	.	.	9	.
COc1ccc(CNc2nc3ccccc3n2C(C)C)c(O)c1	1	-9	7	6	0
COc1ccc2cc(/C=C/C(=O)N3CCN(CC(=O)N4CCCCCC4)CC3)ccc2c1	1	61*	22	1	-2
O=C(O)CC1SC(=O)N(Cc2ccccc2)C1=O (configuration not stated)	0	-92	-89*	-13	1
COc1cccc(NC(=O)N[C@H]2C=C[C@@H](CC(=O)N3CCOCC3)O[C@@H]2CO)c1	.	.	.	-5	.
O=C(NCc1ccccc1Cl)C1CCN(S(=O)(=O)N2CCCC2)CC1	0	-75	-69*	-3	1
Cc1nnsc1S(=O)c1ccc(Cl)cc1 (configuration not stated)	-1	5	3	-21	-4
O=C(O)C[C@@H]1CC[C@@H](NC(=O)Nc2ccccc2)[C@@H](CO)O1	.	.	.	13	.
Cc1cc(C(=O)NCCC2=CCCCC2)c(C)o1	2	60*	33	-1	9
C[C@H](CO)N1C[C@H](C)[C@H](CN(C)C(=O)Nc2ccc(C(F)(F)F)cc2)OCCCC[C@H](C)Oc2ccc(NC(=O)Nc3ccccc3)cc2C1=O	.	.	.	8	.
COc1cccc(OCc2cc(C(=O)N(C)Cc3nc4ccccc4[nH]3)no2)c1	2	61*	32	2	0
C[C@@H]1CN([C@@H](C)CO)C(=O)c2cc(C#Cc3cccc(F)c3)cnc2O[C@H]1CN(C)C(=O)c1ccccc1F	.	.	.	-3	.
C[C@@H]1CN([C@H](C)CO)C(=O)Cc2cc(NC(=O)Nc3ccccc3)ccc2O[C@@H]1CN(C)Cc1ccccc1	.	.	.	-1	.
O=C(NCc1ccccn1)Nc1cc(Cl)cc(Cl)c1	0	-5	11	-11	6
CCOC(=O)c1c(C)[nH]c(C(=O)OCc2ccccc2)c1C	3	62*	46	-3	3
CCNC(=O)[C@H]1[C@H](CO)[C@H]2Cn3c(ccc(-c4ccccc4)c3=O)[C@H]2N1C(=O)C1CCCC1	.	.	.	26	.
Cc1ccc(C(=O)Nc2ccc3c(c2)C(=O)NC3=O)cc1	1	-66	-57*	-13	0

Source: PubChem (several laboratories)
